According to PubChem BioAssay (Tox21):
Results filed as inconclusive are left out. The source made the active and inactive calls. Unless noted, calls follow the shape of the dose curve; as a rule, active = well fitted curve in the direction sought with a large enough effect in the repeat runs; inconclusive = weak or mixed curves; inactive = no such curve, though single readings can be large; an effect the other way counts as inactive or inconclusive.

Columns and labels:
[1] = qHTS assay to identify small molecule antagonists of the estrogen receptor alpha (ER-alpha) signaling pathway using the BG1 cell line in the presence of 0.1 nM 17-beta-estradiol - cell viability counter screen (AID 1259241); also: nearly all actives have a fitted effect of over 40% in size; also: potency is read from the fitted curve at half-maximal effect
Method in brief: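 The cell line endogenously expresses full-length ER-alpha and carries four EREs driving luciferase. Cells are cultured 5 days hormone-free, treated 22 hr with compounds and 0.1 nM estradiol, then viability is read by fluorescence.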

[2] = qHTS assay to identify small molecule antagonists of the androgen receptor (AR) signaling pathway using the MDA cell line in the presence of 0.5 nM R1881 - cell viability counter screen (AID 1259242); also: nearly all actives have a fitted effect of over 45% in size; also: potency is read from the fitted curve at half-maximal effect
Method in brief: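 Live-cell protease fluorescence, CellTiter-Fluor, 30 min at 37C. Cells: MDA-kb2, 3,000/well, preincubated 5 hr. Compounds plus 0.5 nM R1881 final, 16 hr, 37C, 0% CO2.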

[3] = biological target: Androgen receptor (Homo sapiens) (UniProt P10275); assay: qHTS assay to identify small molecule antagonists of the androgen receptor (AR) signaling pathway using the MDA cell line in the presence of 0.5 nM R1881 (AID 1259243); also: nearly all actives have a fitted effect of over 50% in size; also: potency is read from the fitted curve at half-maximal effect
Method in brief: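 MDA-kb2, MMTV-luc (AR/GR elements); 3,000 cells/well; cpd + 0.5 nM R1881 final; 16 hr 37C, 0% CO2; ONE-Glo 30 min RT; luminescence.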

[4] = biological target: Estrogen receptor (Homo sapiens) (UniProt P03372); assay: qHTS assay to identify small molecule antagonists of the estrogen receptor alpha (ER-alpha) signaling pathway using the BG1 cell line in the presence of 0.1 nM 17-beta-estradiol (AID 1259244); also: nearly all actives have a fitted effect of over 50% in size; also: potency is read from the fitted curve at half-maximal effect
Method in brief: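 Luminescence after ONE-Glo (30 min, room temperature) measured ERE-luciferase activity in VM7Luc4E2 cells treated 22 h with compound and 0.1 nM final 17beta-estradiol as stimulator.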

[5] = qHTS assay to identify small molecule HDAC inhibitors (AID 1259364); also: potency is read from the fitted curve at half-maximal effect;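 also: wild-type HCT-116 cells with endogenous class I/II HDAC activity; nearly all actives have a fitted effect of over 45% in size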
Method in brief: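 HCT-116 (wild type), 1,500 cells/well, overnight; compound 2 hr 37C 5% CO2; HDAC-Glo I/II reagent 30 min RT; luminescence readout.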

[6] = qHTS assay to identify small molecule HDAC inhibitors - cell viability counter screen (AID 1259365); also: nearly all actives have a fitted effect of over 50% in size; also: potency is read from the fitted curve at half-maximal effect
Method in brief: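 Viability readout: CellTiter-Glo luminescence. Wild-type HCT-116 cells, 2hr compound treatment following overnight attachment at 37 C.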

[7] = qHTS assay to identify small molecule agonists of the sonic hedgehog signaling (Shh) pathway - cell viability counter screen (AID 1259366); also: nearly all actives have a fitted effect of over 50% in size; also: potency is read from the fitted curve at half-maximal effect
Method in brief: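 Viability measured fluorometrically (CellTiter-Fluor, 1hr, 37C) in 3T3 Gli1-Luc reporter cells after 23hr compound exposure within a 24hr incubation at 37C/5% CO2.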

[8] = qHTS assay to identify small molecule antagonists of the sonic hedgehog signaling (Shh) pathway - cell viability counter screen (AID 1259367); also: nearly all actives have a fitted effect of over 55% in size; also: potency is read from the fitted curve at half-maximal effect
Method in brief: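 Fluorescence read-out (CellTiter-Fluor, 1 hr at 37C) taken after 23 hr compound treatment of 3T3 Gli1-Luc cells stimulated with conditioned medium. Cells were seeded at 2,000 per well and pre-incubated 4 hr.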

[9] = qHTS assay to identify small molecule agonists of the sonic hedgehog signaling (Shh) pathway (AID 1259368; calls by dose curve;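 also: NIH/3T3-derived 3T3Gli1-Luc cells carrying a stable Gli1-driven firefly luciferase reporter; series mostly up to about 92 µM; nearly all actives have a fitted effect of over 15% in size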)
Method in brief: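 Read-out: firefly luciferase luminescence from a Gli1 response element reporter stably integrated in NIH/3T3-derived 3T3Gli1-Luc cells, measured 30 min at room temperature after reagent addition. Compound exposure lasted 24 hr at 37 C, 5% CO2.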

[10] = biological target: Estrogen receptor beta (Homo sapiens) (UniProt Q92731); assay: qHTS assay to identify small molecule antagonists of the estrogen receptor beta (ER-beta) signaling pathway (AID 1259378; active = well fitted inhibition curve with a large enough effect in the signal ratio in the repeat runs, not every such curve was filed as active; the % refers to the signal ratio)
Method in brief: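 ER-beta-UAS-bla HEK293T cells in 2% charcoal-stripped FBS medium treated with compound plus 1nM final 17-beta-estradiol for 16 hr at 37C. Beta-lactamase reporter read by FRET substrate fluorescence after 2 hours at room temperature.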

[11] = qHTS assay to identify small molecule agonists of the androgen receptor (AR) signaling pathway in the presence of an antagonist - cell viability counter screen (AID 1259379);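 also: MDA-kb2 human breast cancer cells carrying an MMTV luciferase reporter; series mostly up to about 92 µM; nearly all actives have a fitted effect of over 25% in size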
Method in brief: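 Viability counter screen: CellTiter-Fluor fluorescence, measured in the same wells as the luciferase read-out. MDA-kb2 cells, 3,000/well, with nilutamide at 3.0uM final and compounds at 15 concentrations, 16 hr at 37C, 0% CO2.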

[12] = qHTS assay to identify small molecule agonists of the estrogen receptor beta (ER-beta) signaling pathway - cell viability counter screen (AID 1259380); also: nearly all actives have a fitted effect of over 30% in size; also: potency is read from the fitted curve at half-maximal effect
Method in brief: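 Luminescence read-out (CellTiter-Glo, 30 min, room temp) taken in the same wells as the beta-lactamase reporter assay; ER-beta-UAS-bla HEK293T cells exposed to DMSO-dissolved compounds for 16 hr at 37C in 2% charcoal-stripped FBS medium.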

[13] = biological target: Androgen receptor (Homo sapiens) (UniProt P10275); assay: qHTS assay to identify small molecule agonists of the androgen receptor (AR) signaling pathway in the presence of an antagonist (AID 1259381; calls by dose curve; also: nearly all actives have a fitted effect of over 15% in size)
Method in brief: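 Luciferase read-out (ONE-Glo, 30min room temperature) in MDA-kb2 MMTV-reporter cells; agonist mode run in presence of AR antagonist nilutamide, 3.0uM final. Compounds tested as 15-point series, 16hr exposure at 37C, 0% CO2.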

[14] = qHTS assay to identify small molecule antagonists of the estrogen receptor beta (ER-beta) signaling pathway - cell viability counter screen (AID 1259382); also: series mostly up to about 92 µM; nearly all actives have a fitted effect of over 55% in size
Method in brief: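 Luminescent ATP read-out (CellTiter-Glo, 30 min, RT) taken in the same wells as the bla reporter assay. HEK293T ER-beta-UAS-bla cells in 2% charcoal-stripped FBS were exposed to compounds with 1nM E2 for 16 hr at 37C.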

[15] = biological target: Estrogen receptor (Homo sapiens) (UniProt P03372); assay: qHTS assay to identify small molecule agonists of the estrogen receptor alpha (ER-alpha) signaling pathway in the presence of an antagonist (AID 1259383; calls by dose curve; also: top concentration of the series differs between compounds; nearly all actives have a fitted effect of over 15% in size)
Method in brief: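 Luciferase luminescence (ONE-Glo, 30min at room temperature) measured in VM7Luc4E2 cells after 22hr compound exposure at 15 concentrations, with 10.0nM ICI-182,780 final present; cells express endogenous ER-alpha and carry four EREs upstream of luciferase.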

[16] = qHTS assay to identify small molecule agonists or antagonists of the thyroid stimulating hormone receptor (TSHR) signaling pathway - wild type cell line counter screen (AID 1259384; calls by dose curve)
Method in brief: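 Wild-type Hek293 cells, 800/well, 18 h at 37C, then compound with Ro20-1724 for 30 min RT. cAMP by HTRF (cAMP-d2/anti-cAMP cryptate), 1 h RT, fluorescence read. 15 concentrations, triplicates.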

[17] = biological target: Thyrotropin receptor (Homo sapiens) (UniProt P16473); assay: qHTS assay to identify small molecule antagonists of the thyroid stimulating hormone receptor (TSHR) signaling pathway (AID 1259385; calls by dose curve; also: nearly all actives have a fitted effect of over 20% in size)
Method in brief: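 TSHR-HEK293 cells (800/well) plated 18 h, then compounds with Ro20-1724 and TSH at 1.5 ng/mL final, 30 min at room temperature. cAMP quantified by HTRF (cAMP-d2/anti-cAMP-cryptate, 1 h); 15 concentrations in triplicate.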

[18] = qHTS assay to identify small molecule antagonists of the sonic hedgehog signaling (Shh) pathway (AID 1259369; calls by dose curve; also: nearly all actives have a fitted effect of over 45% in size; also: potency is read from the fitted curve at half-maximal effect)
Method in brief: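 Luminescence readout: firefly Luc under Gli1 response element in 3T3Gli1-Luc cells (NIH/3T3 clone). Antagonist mode, stimulation by conditioned medium; compound exposure 24hr at 37 C, 5% CO2.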

[19] = biological target: Estrogen receptor beta (Homo sapiens) (UniProt Q92731); assay: qHTS assay to identify small molecule agonists of the estrogen receptor beta (ER-beta) signaling pathway (AID 1259377; active = well fitted activation curve with a large enough effect in the signal ratio in the repeat runs, not every such curve was filed as active; the % refers to the signal ratio)
Method in brief: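 A UAS-controlled beta-lactamase reporter in ER-beta-UAS-bla HEK293T cells reports receptor activation. Compounds act for 16 hr at 37C in 2% charcoal-stripped serum, and a FRET substrate is read by fluorescence after 2 hours.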

[20] = qHTS assay to identify small molecule phospholipidosis (PLD) inducers (AID 1259344; active = well fitted curve in the direction sought with a large enough effect; an effect the other way counts as inactive or inconclusive)
Method in brief: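 Read-out is LipidTOX Red fluorescence (ex 595/em 615) imaged in HepG2 cells after 24 h compound exposure at 37 C, with Hoechst nuclear counterstain (ex 352/em 461) allowing per-cell normalisation.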

Measured: Potency

Chain of Estrogen receptor (Homo sapiens) (P03372 whole entry, looked up): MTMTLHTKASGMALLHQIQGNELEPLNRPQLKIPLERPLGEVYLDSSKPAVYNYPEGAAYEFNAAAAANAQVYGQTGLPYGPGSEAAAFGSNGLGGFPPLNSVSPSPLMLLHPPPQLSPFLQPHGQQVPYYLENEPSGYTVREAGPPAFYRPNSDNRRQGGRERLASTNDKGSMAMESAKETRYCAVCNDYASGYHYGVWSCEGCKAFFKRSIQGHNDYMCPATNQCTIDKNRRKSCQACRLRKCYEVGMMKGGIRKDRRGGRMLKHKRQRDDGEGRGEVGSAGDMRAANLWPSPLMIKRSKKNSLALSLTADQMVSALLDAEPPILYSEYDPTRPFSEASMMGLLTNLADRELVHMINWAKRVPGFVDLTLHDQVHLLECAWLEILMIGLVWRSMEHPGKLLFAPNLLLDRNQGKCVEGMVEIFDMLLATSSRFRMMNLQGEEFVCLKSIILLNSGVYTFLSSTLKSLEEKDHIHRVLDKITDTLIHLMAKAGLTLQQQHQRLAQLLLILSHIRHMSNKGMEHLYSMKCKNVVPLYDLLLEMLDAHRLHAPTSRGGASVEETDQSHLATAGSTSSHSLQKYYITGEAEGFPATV
Chain of Thyrotropin receptor (Homo sapiens) (P16473 whole entry, looked up): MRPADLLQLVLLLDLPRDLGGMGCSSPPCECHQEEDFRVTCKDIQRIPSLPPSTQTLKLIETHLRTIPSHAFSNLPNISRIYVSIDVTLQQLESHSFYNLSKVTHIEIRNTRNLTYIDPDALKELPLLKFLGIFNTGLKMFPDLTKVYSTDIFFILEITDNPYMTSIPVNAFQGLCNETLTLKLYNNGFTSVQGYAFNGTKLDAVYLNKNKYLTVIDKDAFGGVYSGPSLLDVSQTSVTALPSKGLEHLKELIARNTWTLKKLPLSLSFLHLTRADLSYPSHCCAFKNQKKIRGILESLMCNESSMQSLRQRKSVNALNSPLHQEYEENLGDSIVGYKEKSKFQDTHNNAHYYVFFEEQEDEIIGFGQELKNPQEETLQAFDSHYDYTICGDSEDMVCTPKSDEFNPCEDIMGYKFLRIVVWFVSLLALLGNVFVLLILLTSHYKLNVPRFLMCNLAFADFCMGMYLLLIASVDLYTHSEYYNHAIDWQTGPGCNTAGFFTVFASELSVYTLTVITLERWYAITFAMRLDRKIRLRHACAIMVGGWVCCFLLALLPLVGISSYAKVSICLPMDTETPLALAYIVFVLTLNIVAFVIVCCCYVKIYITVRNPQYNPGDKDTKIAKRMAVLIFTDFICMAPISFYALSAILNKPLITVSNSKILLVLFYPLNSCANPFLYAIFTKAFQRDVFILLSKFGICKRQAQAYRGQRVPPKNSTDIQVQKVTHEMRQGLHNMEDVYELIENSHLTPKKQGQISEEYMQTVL
Chain of Androgen receptor (Homo sapiens) (P10275 whole entry, looked up): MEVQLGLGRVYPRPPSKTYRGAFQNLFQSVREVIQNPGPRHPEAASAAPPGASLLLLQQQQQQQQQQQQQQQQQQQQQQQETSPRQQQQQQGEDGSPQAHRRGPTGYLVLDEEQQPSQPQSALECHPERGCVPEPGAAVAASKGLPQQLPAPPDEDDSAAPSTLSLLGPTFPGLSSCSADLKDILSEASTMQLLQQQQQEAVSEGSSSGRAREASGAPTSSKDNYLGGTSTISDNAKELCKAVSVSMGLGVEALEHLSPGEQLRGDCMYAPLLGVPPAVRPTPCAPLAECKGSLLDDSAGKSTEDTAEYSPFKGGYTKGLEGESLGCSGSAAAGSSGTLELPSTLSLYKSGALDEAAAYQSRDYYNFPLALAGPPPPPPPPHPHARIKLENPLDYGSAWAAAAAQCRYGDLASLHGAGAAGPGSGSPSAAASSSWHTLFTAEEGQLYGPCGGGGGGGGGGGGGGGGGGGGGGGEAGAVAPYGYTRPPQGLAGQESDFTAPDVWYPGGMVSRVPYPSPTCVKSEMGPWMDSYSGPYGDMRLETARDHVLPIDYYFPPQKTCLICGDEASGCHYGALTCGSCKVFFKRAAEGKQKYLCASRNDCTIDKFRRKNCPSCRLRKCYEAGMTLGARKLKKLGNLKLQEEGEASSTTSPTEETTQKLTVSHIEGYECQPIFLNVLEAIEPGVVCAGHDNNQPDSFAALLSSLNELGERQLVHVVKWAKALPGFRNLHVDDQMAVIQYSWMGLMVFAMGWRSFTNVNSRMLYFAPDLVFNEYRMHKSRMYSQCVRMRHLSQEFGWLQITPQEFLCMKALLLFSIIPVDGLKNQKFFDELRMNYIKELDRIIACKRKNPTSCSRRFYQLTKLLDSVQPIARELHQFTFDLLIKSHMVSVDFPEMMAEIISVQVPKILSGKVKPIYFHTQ
Chain of Estrogen receptor beta (Homo sapiens) (Q92731 whole entry, looked up): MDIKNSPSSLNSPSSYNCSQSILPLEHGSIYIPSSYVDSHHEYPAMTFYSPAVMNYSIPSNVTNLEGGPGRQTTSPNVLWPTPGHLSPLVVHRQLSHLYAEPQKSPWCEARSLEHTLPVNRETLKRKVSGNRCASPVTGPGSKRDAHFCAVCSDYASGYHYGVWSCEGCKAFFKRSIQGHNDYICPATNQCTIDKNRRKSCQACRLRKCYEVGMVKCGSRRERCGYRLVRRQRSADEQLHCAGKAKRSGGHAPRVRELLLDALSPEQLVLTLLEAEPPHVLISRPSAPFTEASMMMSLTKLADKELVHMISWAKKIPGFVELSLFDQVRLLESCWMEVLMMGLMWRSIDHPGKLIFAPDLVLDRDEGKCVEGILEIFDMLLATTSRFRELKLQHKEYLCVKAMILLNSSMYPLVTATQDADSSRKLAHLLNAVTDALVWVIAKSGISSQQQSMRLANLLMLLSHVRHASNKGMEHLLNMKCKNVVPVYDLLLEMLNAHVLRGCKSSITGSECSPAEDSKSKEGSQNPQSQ

COc1cc(OC)c2ccc(=O)oc2c1
not listed: [18] | [19] | [20]
inactive: all other assays above

Cc1cc(CCCOc2c(C)cc(-c3noc(C(F)(F)F)n3)cc2C)on1
active: [3] 26.6 µM
not listed: [4] | [10] | [15] | [17] | [20]
inactive: all other assays above

C[C@H](CS)C(=O)N1CCC[C@H]1C(=O)O
not listed: [4] | [9] | [11] | [15]
inactive: all other assays above

Cc1cn([C@H]2C[C@H](F)[C@@H](CO)O2)c(=O)[nH]c1=O
not listed: [7] | [14] | [15]
inactive: all other assays above

C/C(C=O)=C\c1ccccc1
active: [5] 30 µM
not listed: [3] | [8] | [13] | [15] | [20]
inactive: all other assays above

CCN(Cc1cccc(S(=O)(=O)O)c1)c1ccc(C(=C2C=CC(=[N+](CC)Cc3cccc(S(=O)(=O)O)c3)C=C2)c2ccc(O)cc2S(=O)(=O)[O-])cc1
active: [1] 16.6 µM | [2] 18.6 µM | [4] 16.6 µM | [5] 3.71 µM | [6] 9.32 µM | [7] 16.6 µM | [8] 16.6 µM | [18] 4.67 µM
inactive: [9] | [19] | [10] | [15]

CC(C)N(C)C
not listed: [3] | [10] | [13] | [19] | [20]
inactive: all other assays above

COC(C)(C)OC
not listed: [3] | [7] | [8] | [10] | [13] | [19] | [20]
inactive: all other assays above

CCCCCCCC/C=C\CCCCCCCC(=O)OCCO
active: [18] 36.2 µM
not listed: [3] | [8] | [10] | [12] | [13] | [14] | [15] | [20]
inactive: all other assays above

CCOCCC(=O)OCC
not listed: [3] | [9] | [10] | [13] | [16] | [17] | [20]
inactive: all other assays above

CC(=O)OC(C)C[N+](C)(C)C (centres undefined)
not listed: [3] | [6] | [10] | [13] | [15] | [18]
inactive: all other assays above

CC(=O)OCCC1CCCCC1
not listed: [3] | [8] | [13] | [14] | [15] | [16] | [17] | [20]
inactive: all other assays above

CCC(CO)(CO)[N+](=O)[O-]
not listed: [3] | [10] | [13] | [19] | [20]
inactive: all other assays above

CCN(CC)CCOc1ccccc1C(=O)CCc1ccccc1
active: [12] 21.1 µM
not listed: [3] | [6] | [8] | [10] | [13] | [14] | [18]
inactive: all other assays above

O=C(c1ccccc1)C1CCC1
not listed: [3] | [13] | [15] | [20]
inactive: all other assays above

O=P(O)(O)Oc1ccccc1
not listed: [3] | [8] | [10] | [13] | [18] | [20]
inactive: all other assays above

CC12CC3CC(C)(C1)CC(N)(C3)C2
active: [18] 16.8 µM
not listed: [3] | [7] | [8] | [13] | [15]
inactive: all other assays above

CCOC(=O)N1CCC(Nc2ccc(Cl)cc2N)CC1
active: [18] 2.98 µM
not listed: [3] | [7] | [10] | [19] | [20]
inactive: all other assays above
